# Test results published in publication PMC7862700, “An all-to-all approach to the identification of sequence-specific readers for epigenetic DNA modifications on cytosine”.
# Experiments:
# Assay in all cases: DAPPL (digital affinity profiling via proximity ligation, sequencing); 10 mM Tris-HCl pH 7.5, 50 mM NaCl, 1 mM DTT, 4% glycerol, room temperature, 30 min; GST-TFs on glutathione beads, 16-mer random dsDNA library, 0.1% formaldehyde crosslink after washing; high values mean tight binding
# [1] = target: T1, FEV (Homo sapiens, UniProt Q99581 1-238); settings: protein: recombinant; tags: N-terminal GST; dsDNA, one strand shown
# T1 sequence: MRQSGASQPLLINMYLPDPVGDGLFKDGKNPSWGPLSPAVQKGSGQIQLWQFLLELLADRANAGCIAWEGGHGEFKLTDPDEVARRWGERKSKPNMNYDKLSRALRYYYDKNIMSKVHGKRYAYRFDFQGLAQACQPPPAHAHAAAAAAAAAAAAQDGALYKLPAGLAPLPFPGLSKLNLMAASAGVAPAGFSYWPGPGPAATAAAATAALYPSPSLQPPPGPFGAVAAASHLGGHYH
# Summary of the method: (§1)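 Yeast served to express human transcription factors as GST fusions, which were then captured on glutathione beads and labelled with DNA barcodes. Pooled with a tag-only sample, they were incubated with 200 nmole of a 16-mer random double-stranded DNA library for 30 min at room temperature in Tris/NaCl/DTT/glycerol buffer, washed, crosslinked with 0.1% formaldehyde, ligated by proximity, amplified by PCR and sequenced. Dividing each hexamer's read frequency for a factor by its frequency for the tag-only sample gives the binding signal.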
# [2] = target: ETV5 (Homo sapiens, UniProt P41161 1-510); settings: protein: recombinant; tags: N-terminal GST; dsDNA, one strand shown
# Chain of ETV5 (P41161 whole entry): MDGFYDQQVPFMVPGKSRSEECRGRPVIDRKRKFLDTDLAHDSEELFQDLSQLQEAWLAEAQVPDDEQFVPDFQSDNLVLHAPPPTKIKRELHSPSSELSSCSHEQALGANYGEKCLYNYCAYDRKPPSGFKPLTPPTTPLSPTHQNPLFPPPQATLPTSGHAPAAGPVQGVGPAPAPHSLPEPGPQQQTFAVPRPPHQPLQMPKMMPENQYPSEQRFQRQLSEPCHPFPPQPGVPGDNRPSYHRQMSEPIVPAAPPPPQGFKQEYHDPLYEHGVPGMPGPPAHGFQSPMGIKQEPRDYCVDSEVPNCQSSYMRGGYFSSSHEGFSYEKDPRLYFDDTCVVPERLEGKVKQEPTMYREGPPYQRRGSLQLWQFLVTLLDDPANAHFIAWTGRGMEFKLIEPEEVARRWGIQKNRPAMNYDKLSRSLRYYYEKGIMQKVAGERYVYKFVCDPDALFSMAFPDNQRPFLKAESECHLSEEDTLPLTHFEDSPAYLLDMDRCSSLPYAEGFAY
# Summary of the method: as §1
# [3] = target: HSF1 (Homo sapiens, UniProt Q00613 1-529); settings: protein: recombinant; tags: N-terminal GST; chain copies: 3; dsDNA, one strand shown
# Chain of HSF1 (Q00613 whole entry): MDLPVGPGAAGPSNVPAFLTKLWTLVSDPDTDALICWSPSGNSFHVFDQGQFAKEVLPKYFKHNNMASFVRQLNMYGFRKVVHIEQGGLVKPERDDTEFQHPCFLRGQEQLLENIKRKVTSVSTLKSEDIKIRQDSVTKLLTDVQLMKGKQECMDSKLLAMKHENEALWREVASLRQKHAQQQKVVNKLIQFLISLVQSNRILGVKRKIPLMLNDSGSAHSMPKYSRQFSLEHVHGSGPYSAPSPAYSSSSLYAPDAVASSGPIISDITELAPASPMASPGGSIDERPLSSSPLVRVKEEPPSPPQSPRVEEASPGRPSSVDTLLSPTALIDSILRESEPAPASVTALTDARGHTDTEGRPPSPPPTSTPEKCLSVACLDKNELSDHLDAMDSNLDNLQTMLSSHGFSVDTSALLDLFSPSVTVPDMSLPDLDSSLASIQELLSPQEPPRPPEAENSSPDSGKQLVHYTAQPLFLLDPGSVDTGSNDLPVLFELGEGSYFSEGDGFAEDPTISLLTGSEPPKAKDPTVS
# Summary of the method: as §1
# [4] = target: T2, SPIC (Homo sapiens, UniProt Q8N5J4 1-248); settings: protein: recombinant; tags: N-terminal GST; dsDNA, one strand shown
# T2 sequence: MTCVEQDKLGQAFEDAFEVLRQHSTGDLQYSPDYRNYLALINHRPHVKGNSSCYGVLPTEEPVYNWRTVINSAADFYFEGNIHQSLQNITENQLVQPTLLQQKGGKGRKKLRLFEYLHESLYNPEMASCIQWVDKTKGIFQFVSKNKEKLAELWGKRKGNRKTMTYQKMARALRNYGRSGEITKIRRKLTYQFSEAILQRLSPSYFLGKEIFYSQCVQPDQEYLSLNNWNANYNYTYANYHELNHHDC
# Summary of the method: as §1
# [5] = target: ELF4 (Homo sapiens, UniProt Q99607 1-663); settings: protein: recombinant; tags: N-terminal GST; dsDNA, one strand shown
# Chain of ELF4 (Q99607 whole entry): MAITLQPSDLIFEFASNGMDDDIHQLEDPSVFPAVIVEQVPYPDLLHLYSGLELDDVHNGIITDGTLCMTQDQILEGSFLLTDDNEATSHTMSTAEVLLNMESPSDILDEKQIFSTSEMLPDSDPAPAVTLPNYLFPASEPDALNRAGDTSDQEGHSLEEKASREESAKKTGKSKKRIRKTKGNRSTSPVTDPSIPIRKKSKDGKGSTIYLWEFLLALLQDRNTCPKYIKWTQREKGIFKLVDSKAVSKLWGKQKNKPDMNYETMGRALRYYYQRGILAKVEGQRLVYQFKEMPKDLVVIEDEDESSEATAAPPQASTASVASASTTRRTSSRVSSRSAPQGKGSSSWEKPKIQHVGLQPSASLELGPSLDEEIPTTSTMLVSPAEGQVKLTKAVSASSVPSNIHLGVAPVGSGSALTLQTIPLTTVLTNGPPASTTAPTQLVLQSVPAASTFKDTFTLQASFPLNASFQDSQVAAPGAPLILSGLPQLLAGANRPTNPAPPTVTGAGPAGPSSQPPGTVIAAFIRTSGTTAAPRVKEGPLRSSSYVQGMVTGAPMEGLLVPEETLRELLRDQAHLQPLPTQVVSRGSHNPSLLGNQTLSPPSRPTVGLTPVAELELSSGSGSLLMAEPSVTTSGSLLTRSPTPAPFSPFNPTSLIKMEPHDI
# Summary of the method: as §1
# [6] = target: T3, ELK4 (Homo sapiens, UniProt P28324-2 1-405); settings: protein: recombinant; tags: N-terminal GST; dsDNA, one strand shown
# T3 sequence: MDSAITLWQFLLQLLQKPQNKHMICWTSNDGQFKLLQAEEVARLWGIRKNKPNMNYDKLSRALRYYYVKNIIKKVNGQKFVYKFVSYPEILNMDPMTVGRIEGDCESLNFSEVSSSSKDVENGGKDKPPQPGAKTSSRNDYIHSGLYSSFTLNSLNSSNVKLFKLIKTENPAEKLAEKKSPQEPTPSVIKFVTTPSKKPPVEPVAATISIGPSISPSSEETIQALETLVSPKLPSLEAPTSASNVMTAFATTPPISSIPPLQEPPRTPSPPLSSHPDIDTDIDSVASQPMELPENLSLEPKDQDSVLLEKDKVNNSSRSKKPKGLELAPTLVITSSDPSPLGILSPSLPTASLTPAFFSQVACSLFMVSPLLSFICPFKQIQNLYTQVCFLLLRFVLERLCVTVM
# Summary of the method: as §1
# [7] = target: T4, ETV2 (Homo sapiens, UniProt O00321 1-342); settings: protein: recombinant; tags: N-terminal GST; dsDNA, one strand shown
# T4 sequence: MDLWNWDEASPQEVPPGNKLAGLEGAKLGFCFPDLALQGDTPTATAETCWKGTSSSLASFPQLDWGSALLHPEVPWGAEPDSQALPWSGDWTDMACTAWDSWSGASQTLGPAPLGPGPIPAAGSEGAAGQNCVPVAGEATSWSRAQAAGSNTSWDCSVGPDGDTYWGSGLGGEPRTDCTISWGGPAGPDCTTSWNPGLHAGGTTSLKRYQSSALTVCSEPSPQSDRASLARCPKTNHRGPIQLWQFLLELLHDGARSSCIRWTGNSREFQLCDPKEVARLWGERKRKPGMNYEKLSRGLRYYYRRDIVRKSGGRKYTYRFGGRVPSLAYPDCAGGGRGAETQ
# Summary of the method: as §1
# [8] = target: T5, ELF3 (Homo sapiens, UniProt P78545 1-371); settings: protein: recombinant; tags: N-terminal GST; dsDNA, one strand shown
# T5 sequence: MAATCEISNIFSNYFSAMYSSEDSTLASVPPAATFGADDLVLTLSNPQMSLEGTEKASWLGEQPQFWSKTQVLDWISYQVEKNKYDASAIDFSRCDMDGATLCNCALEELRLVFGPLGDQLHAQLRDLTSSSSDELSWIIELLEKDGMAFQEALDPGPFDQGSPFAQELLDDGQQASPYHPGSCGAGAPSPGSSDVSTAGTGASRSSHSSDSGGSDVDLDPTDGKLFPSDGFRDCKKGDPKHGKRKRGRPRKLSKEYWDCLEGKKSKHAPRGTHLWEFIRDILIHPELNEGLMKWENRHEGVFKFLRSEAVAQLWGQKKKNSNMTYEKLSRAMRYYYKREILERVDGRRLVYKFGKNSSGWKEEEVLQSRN
# Summary of the method: as §1
# [9] = target: CRX (Homo sapiens, UniProt O43186 1-299); settings: protein: recombinant; tags: N-terminal GST; dsDNA, one strand shown
# Chain of CRX (O43186 whole entry): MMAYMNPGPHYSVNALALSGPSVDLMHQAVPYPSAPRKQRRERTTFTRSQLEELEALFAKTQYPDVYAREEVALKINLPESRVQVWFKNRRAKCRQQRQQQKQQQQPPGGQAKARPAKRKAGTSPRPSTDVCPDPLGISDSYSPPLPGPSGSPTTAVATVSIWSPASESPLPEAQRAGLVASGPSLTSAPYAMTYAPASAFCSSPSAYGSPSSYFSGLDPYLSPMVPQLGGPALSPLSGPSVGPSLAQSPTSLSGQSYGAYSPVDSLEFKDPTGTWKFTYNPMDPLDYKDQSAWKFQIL
# Summary of the method: as §1
# [10] = target: ETV1 (Homo sapiens, UniProt P50549 1-477); settings: protein: recombinant; tags: N-terminal GST; dsDNA, one strand shown
# Chain of ETV1 (P50549 whole entry): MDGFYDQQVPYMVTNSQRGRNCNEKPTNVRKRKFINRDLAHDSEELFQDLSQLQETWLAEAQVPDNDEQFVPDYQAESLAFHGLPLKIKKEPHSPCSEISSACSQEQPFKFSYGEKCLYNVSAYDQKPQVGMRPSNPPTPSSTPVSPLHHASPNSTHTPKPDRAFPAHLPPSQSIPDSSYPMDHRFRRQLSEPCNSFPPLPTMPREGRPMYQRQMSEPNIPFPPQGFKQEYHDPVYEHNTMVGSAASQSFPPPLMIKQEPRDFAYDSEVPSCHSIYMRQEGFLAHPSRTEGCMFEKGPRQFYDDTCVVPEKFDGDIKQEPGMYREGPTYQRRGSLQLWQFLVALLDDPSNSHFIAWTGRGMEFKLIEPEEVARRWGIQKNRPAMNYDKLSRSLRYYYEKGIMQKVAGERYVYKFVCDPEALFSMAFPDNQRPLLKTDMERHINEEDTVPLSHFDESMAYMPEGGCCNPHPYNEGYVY
# Summary of the method: as §1
# [11] = target: T6, ERF (Homo sapiens, UniProt P50548 1-548); settings: protein: recombinant; tags: N-terminal GST; dsDNA, one strand shown
# T6 sequence: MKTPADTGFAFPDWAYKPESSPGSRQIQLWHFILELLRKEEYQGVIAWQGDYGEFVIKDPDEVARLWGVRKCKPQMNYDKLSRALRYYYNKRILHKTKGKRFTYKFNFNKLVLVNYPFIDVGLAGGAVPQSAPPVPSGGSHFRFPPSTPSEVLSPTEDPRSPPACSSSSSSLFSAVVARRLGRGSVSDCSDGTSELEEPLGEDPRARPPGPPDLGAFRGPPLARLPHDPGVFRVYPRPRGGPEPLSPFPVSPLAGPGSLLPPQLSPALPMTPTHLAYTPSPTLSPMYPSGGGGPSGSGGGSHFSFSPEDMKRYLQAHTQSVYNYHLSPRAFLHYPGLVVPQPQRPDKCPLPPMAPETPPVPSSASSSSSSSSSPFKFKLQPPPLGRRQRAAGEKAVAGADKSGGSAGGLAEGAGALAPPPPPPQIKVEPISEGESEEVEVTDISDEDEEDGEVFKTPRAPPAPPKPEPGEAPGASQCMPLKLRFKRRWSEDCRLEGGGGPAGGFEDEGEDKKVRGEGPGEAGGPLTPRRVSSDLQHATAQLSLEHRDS
# Summary of the method: as §1
# [12] = target: T7, ETV3L (Homo sapiens, UniProt Q6ZN32 1-361); settings: protein: recombinant; tags: N-terminal GST; dsDNA, one strand shown
# T7 sequence: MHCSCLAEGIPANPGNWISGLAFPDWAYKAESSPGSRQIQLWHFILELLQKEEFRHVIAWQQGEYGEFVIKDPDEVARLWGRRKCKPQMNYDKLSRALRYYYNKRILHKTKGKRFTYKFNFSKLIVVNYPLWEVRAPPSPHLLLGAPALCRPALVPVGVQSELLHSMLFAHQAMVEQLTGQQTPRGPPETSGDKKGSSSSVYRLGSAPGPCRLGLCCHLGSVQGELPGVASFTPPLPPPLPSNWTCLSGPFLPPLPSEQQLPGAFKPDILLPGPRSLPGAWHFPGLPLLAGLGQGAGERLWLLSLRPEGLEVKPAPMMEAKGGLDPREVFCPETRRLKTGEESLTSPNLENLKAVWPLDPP
# Summary of the method: as §1
# [13] = target: T8, ETS2 (Homo sapiens, UniProt P15036 1-469); settings: protein: recombinant; tags: N-terminal GST; dsDNA, one strand shown
# T8 sequence: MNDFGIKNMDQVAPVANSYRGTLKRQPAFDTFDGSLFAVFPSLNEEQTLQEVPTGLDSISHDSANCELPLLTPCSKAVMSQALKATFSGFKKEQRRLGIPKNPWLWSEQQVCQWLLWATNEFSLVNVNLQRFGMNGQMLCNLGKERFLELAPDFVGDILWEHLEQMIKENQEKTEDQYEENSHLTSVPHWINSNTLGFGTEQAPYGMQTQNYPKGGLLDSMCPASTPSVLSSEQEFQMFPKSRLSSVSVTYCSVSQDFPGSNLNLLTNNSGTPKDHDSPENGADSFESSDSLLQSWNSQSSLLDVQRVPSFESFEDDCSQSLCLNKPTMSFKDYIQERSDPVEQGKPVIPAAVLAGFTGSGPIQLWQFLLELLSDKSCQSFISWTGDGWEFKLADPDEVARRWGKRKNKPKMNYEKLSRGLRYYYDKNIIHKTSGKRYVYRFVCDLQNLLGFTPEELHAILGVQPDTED
# Summary of the method: as §1
# [14] = target: T9, SPDEF (Homo sapiens, UniProt O95238 1-335); settings: protein: recombinant; tags: N-terminal GST; dsDNA, one strand shown
# T9 sequence: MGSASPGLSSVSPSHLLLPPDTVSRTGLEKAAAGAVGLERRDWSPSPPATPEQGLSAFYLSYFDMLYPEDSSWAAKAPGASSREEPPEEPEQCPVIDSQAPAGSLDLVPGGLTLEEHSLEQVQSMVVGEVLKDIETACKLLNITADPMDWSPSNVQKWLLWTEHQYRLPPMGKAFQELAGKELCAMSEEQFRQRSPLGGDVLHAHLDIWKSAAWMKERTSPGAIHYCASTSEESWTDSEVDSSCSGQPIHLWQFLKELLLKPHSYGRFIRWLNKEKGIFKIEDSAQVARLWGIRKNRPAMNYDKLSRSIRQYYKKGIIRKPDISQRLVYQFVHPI
# Summary of the method: as §1
# [15] = target: T10, ETV7 (Homo sapiens, UniProt Q9Y603 1-341); settings: protein: recombinant; tags: N-terminal GST; dsDNA, one strand shown
# T10 sequence: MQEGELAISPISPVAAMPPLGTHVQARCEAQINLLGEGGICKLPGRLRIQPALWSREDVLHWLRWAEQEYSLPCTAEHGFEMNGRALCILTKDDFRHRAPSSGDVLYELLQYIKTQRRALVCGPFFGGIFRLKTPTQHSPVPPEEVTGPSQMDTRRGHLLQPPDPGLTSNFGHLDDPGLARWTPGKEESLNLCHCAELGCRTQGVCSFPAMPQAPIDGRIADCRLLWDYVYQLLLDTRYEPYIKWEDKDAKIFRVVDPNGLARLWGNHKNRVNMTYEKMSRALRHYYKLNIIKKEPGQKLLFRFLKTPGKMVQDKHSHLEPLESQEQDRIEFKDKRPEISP
# Summary of the method: as §1
# [16] = target: T11, ELF5 (Homo sapiens, UniProt Q9UKW6-2 1-255); settings: protein: recombinant; tags: N-terminal GST; dsDNA, one strand shown
# T11 sequence: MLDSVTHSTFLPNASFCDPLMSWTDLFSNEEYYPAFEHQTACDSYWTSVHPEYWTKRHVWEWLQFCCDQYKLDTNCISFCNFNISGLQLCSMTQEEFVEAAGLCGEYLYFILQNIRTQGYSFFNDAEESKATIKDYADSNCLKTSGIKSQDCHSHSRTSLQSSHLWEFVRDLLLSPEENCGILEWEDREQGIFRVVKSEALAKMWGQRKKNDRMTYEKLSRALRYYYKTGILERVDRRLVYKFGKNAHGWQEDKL
# Summary of the method: as §1
# [17] = target: T12, ETV3 (Homo sapiens, UniProt P41162-2 1-143); settings: protein: recombinant; tags: N-terminal GST; dsDNA, one strand shown
# T12 sequence: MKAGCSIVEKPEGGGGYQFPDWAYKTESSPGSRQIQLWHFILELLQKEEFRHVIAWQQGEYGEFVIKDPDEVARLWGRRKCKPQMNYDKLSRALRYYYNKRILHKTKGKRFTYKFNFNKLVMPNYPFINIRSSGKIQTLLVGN
# Summary of the method: as §1
# [18] = target: ETV6 (Homo sapiens, UniProt P41212 1-452); settings: protein: recombinant; tags: N-terminal GST; dsDNA, one strand shown
# Chain of ETV6 (P41212 whole entry): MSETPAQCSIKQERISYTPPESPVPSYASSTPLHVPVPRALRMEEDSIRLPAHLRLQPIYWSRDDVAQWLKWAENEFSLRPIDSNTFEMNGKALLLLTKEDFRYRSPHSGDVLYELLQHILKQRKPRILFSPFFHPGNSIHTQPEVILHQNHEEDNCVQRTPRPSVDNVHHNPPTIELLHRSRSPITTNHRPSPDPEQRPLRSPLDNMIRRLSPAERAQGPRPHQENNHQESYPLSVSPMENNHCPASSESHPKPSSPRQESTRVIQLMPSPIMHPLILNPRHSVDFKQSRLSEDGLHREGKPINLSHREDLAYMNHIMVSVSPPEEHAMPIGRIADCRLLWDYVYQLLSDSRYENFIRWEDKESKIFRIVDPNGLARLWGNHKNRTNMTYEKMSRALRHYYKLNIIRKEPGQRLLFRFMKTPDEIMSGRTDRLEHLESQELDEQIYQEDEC
# Summary of the method: as §1
sequence,measurement,setting,value
CTTAAA,binding signal,[1],"1.21 fold enrichment (6-mer frequency, TF over GST control)"
same,binding signal,[2],"1.21 fold enrichment (6-mer frequency, TF over GST control)"
same,binding signal,[3],"1.65 fold enrichment (6-mer frequency, TF over GST control)"
same,binding signal,[4],"1.21 fold enrichment (6-mer frequency, TF over GST control)"
same,binding signal,[5],"1.12 fold enrichment (6-mer frequency, TF over GST control)"
same,binding signal,[6],"1.11 fold enrichment (6-mer frequency, TF over GST control)"
same,binding signal,[7],"1.1 fold enrichment (6-mer frequency, TF over GST control)"
same,binding signal,[8],"1.2 fold enrichment (6-mer frequency, TF over GST control)"
same,binding signal,[9],"2.38 fold enrichment (6-mer frequency, TF over GST control)"
same,binding signal,[10],"1.25 fold enrichment (6-mer frequency, TF over GST control)"
same,binding signal,[11],"1.17 fold enrichment (6-mer frequency, TF over GST control)"
same,binding signal,[12],"1.3 fold enrichment (6-mer frequency, TF over GST control)"
same,binding signal,[13],"1.28 fold enrichment (6-mer frequency, TF over GST control)"
same,binding signal,[14],"1.27 fold enrichment (6-mer frequency, TF over GST control)"
same,binding signal,[15],"1.19 fold enrichment (6-mer frequency, TF over GST control)"
same,binding signal,[16],"1.16 fold enrichment (6-mer frequency, TF over GST control)"
same,binding signal,[17],"1.22 fold enrichment (6-mer frequency, TF over GST control)"
same,binding signal,[18],"1.26 fold enrichment (6-mer frequency, TF over GST control)"
